Results as given in PubChem BioAssay AID1347074 (Center for Chemical Genomics, University of Michigan, 2019).
Screen size: about 47,000 compounds; about 2,800 (6%) were called active. Rule as the data show it: active = z-score above about 3 (passing the limit was not always enough); inactive = the rest. The list comes from a sample in which actives are over-represented; it also holds similar structures and randomly drawn compounds.

What follows are compounds tested against Endoribonuclease Dicer (Homo sapiens) (UniProt Q9UPY3) (assay: inhibitors of Dicer pre-microRNA processing, primary screen, biochemical, cat-ELCCA, chemiluminescence (AID 1347074;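 also: plate controls were vehicle for no effect and no enzyme for full effect; higher signal means more uncleaved substrate so more Dicer inhibition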)). Conditions: cat-ELCCA pre-miR-21 Dicer processing, at 25 µM, hits give high values.
Chain of Endoribonuclease Dicer (Homo sapiens) (Q9UPY3 whole entry, looked up): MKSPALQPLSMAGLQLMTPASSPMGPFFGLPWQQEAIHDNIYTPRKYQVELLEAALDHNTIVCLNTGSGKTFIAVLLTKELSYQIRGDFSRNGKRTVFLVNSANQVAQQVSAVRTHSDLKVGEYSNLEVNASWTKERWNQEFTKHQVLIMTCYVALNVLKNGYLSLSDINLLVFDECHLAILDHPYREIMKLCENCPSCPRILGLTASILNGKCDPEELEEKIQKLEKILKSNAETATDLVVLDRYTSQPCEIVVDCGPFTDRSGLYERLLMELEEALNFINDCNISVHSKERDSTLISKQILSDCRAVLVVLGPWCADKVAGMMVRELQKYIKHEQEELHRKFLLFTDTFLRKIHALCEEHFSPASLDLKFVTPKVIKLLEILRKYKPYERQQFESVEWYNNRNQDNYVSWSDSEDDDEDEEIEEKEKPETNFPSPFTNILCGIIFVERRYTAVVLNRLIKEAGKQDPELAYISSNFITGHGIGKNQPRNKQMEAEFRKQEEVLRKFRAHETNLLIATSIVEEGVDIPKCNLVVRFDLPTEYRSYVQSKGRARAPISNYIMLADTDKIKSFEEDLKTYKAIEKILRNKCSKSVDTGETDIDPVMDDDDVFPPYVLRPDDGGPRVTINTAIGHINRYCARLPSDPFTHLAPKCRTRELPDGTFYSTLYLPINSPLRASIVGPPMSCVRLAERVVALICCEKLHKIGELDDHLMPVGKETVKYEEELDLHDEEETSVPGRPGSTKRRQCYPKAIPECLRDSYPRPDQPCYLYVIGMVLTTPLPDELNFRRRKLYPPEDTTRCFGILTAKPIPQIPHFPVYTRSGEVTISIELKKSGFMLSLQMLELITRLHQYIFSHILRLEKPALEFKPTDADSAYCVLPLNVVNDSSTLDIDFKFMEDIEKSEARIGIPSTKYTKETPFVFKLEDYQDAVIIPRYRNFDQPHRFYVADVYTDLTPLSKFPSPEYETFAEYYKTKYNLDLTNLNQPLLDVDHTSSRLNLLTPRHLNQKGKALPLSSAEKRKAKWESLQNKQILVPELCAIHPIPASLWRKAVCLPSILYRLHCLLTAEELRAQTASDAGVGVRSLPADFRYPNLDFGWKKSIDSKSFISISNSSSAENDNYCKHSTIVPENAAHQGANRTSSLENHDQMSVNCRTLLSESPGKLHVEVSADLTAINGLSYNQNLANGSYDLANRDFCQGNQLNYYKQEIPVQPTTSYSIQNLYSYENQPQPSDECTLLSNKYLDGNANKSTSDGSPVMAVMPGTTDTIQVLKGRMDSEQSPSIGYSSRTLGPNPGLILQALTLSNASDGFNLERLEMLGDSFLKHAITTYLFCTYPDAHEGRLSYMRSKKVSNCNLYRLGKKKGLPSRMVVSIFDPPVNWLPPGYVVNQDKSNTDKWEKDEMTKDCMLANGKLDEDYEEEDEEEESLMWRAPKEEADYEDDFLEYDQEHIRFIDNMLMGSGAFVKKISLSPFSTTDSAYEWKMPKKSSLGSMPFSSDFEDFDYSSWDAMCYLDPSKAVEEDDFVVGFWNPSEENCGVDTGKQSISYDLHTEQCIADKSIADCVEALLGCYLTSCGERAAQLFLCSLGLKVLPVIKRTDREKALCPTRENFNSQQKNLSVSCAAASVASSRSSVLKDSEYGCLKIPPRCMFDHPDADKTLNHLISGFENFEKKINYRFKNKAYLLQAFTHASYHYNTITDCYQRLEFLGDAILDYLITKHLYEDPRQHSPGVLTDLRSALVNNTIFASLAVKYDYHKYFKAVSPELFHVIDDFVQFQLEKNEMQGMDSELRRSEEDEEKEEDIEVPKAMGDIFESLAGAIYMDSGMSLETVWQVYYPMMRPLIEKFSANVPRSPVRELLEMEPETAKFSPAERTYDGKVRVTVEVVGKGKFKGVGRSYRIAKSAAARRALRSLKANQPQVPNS

SMILES | z-score
COc1ccc(NC(=O)NCc2c(-c3ccccc3)noc2C)cc1OC1CCCC1 | -0.22 (inactive)
CCn1c2c(c(=O)[nH]c1=O)C(c1ccccc1OC)C1=C(N2)c2ccccc2C1=O (stereo unspecified) | 2.33 (inactive)
O=C1Nc2ccc(S(=O)(=O)Nc3ccc4oc(=O)sc4c3)c3cccc1c23 | 1.49 (inactive)
CN1c2ccc(Cl)cc2C(C)(C)C12C=Nc1c(ccc3ccccc13)O2 (stereo unspecified) | -0.52 (inactive)
Cc1noc(C)c1S(=O)(=O)N(C)C1CCCCC1 | 0.73 (inactive)
CCCC1c2ccsc2CCN1C(=S)Nc1ccccc1C(=O)OC (stereo unspecified) | -0.25 (inactive)
COC(OC)c1nc(SCc2ccc(Cl)cc2)ncc1C(=O)O | -1.32 (inactive)
O=C1COCC(=O)N1c1ccc2c(c1)OCO2 | 3.01 (active)
COc1cccc2c1OC(c1ccccc1F)N1N=C(c3ccccc3O)CC21 (stereo unspecified) | 5.58 (active)
CC(C)Oc1ccccc1Oc1ccc([N+](=O)[O-])cn1 | 14.5 (active)
CCCCCCC#Cc1cncc(-c2nnc(SCC(=O)Nc3ccccc3)n2C)c1 | 0.64 (inactive)
FC(F)(F)c1cccc(NC(=S)NNc2nccc(C(F)(F)F)n2)c1 | 3.39 (active)
O=C1Nc2ccccc2C12NNC(=S)NN2 | 8.53 (active)
Cc1ccc(-c2ccc3c4ccccc4c(C(=O)C(F)(F)F)c-3o2)cc1 | -0.14 (inactive)
Cc1cc(C)c(C#N)c(Sc2ccc(Cl)cc2)n1 | -0.54 (inactive)
CCOCc1ccc2oc(C(=O)OCCN(CC)CC)cc2c1 | 0.17 (inactive)
O=[N+]([O-])c1ccc(S(=O)(=O)c2ccccc2)cc1OS(=O)(=O)c1ccc(Cl)cc1 | 0.46 (inactive)
CC1=CC(C)(C)N(C(=O)NC2CCCCC2)c2ccc(C)cc21 | -5.39 (inactive)
C(#CCN1CCCCC1)COC(c1ccccc1)c1ccccc1 | 4.06 (active)
c1ccc(-c2cc(-c3ccccc3)[nH]n2)cc1 | 0.74 (inactive)
CCCc1c(C)nc2scc(-c3ccc(Cl)cc3)n2c1=O | 1.65 (inactive)
Oc1ccccc1C=NCCCN=Cc1ccccc1O | 4.14 (active)
Cc1c(Br)c([N+](=O)[O-])nn1CC(=O)NCCCn1ccnc1 | -0.68 (inactive)
COc1ccc(CN2CCN(Cc3ccccc3OC)CC2)cc1Br | 3.53 (active)
ONC(=Nc1cccc(Cl)c1)c1ccccc1 | 0.78 (inactive)
Cc1ccc(-n2nnnc2-c2ccc(Cl)c(Cl)c2)c(C)c1 | -1.31 (inactive)
